Screening results deposited in PubChem by several laboratories.
In the library only some 1.9% were active in any assay of this set; here they are far more common.
S1P4 ag = activates the human S1P4 receptor; O95977; S1P4-expressing cell line, agonist reporter assay; activation, % at 4.98 µM; 0.35% of 220,000 active; AID 1509; in the data active = activation above about 11%;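 also: 0% = DMSO vehicle and 100% = reference agonist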
EP2 mod = EP2 receptor (human) modulation. P43116. 0.83% of 260,000 active. EP2-expressing cells, cAMP HTRF FRET, PGE2 co-stimulation. induction, % at 25 µM;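 active = compounds whose cAMP rise, as percent of the full-agonist control response, exceeds 60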;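 also: rat C6 glioma line stably carrying human EP2 under a CMV promoter; the protocol text gives 20 µM as final concentration; 100% = response of wells given 1 µM PGE2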
Pf gametocyte = kills late stage P. falciparum gametocytes; AID 743093; P. falciparum stage V gametocytes, ATP luminescence, 24 h; 0.065% of 150,000 active; inhibition, % at 10.9 µM;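 active = inhibition above the mean plus 3 SD of compounds within the control limits, set per campaign, cut at about 38% in these data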;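 also: 0% = DMSO wells and 100% = medium only without gametocytes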
S1P3 antagonist = antagonists of human S1P3 receptor; Q99500; CHO S1P3 NFAT-BLA reporter, FRET fluorescence, antagonist mode; inhibition, % at 4.98 µM; 0.27% of 170,000 active;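 active = inhibition above the plate cutoff, the mean inhibition of test wells on that plate plus 3 SD, cut at about 28% in these data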;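 also: cells challenged with S1P at its EC80 of 0.8 µM; blue over green emission ratio from cleaved BLA substrate after 4 h stimulation; 0% = S1P-stimulated wells and 100% = unstimulated DMSO-only wells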
EP2 antag = inhibitors of human EP2 prostaglandin E2 receptor. 0.52% of 260,000 active. AID 1422. inhibition, % at 25 µM. C6 glioma cells expressing human EP2, cAMP TR-FRET; cells stimulated with saturating PGE2;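 active = percent inhibition above 40 after rounding to a whole number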;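 also: rat C6 glioma host cells with rolipram phosphodiesterase inhibitor present; the protocol text gives 20 µM as final concentration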
S1P4 antagonist = antagonists of human S1P4 receptor; O95977; S1P4-expressing cells, antagonist mode, reporter read-out; inhibition, % at 4.98 µM; 0.26% of 220,000 active; in the data active = inhibition above about 29%;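 also: 0% = wells stimulated with agonist and 100% = vehicle wells without agonist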
S1P4 agonist cf = confirmation of human S1P4 receptor agonists | shares compounds with S1P4 ag | S1P4 agonist cell-based reporter assay | activation, % at 4.98 µM | 7% of 740 active; in the data active = activation above about 12%;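 also: 0% = vehicle and 100% = full reference agonist response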
S1P1 ag = counter-screen for S1P4 agonists: agonists of human S1P1 | 4% of 740 active | shares compounds with S1P4 ag | S1P1 agonist cell-based assay, activation | activation, % at 4.98 µM | AID 1563; in the data active = activation above about 21%;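 also: 0% = vehicle wells and 100% = reference agonist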
Target sequence (P21453 whole entry, looked up): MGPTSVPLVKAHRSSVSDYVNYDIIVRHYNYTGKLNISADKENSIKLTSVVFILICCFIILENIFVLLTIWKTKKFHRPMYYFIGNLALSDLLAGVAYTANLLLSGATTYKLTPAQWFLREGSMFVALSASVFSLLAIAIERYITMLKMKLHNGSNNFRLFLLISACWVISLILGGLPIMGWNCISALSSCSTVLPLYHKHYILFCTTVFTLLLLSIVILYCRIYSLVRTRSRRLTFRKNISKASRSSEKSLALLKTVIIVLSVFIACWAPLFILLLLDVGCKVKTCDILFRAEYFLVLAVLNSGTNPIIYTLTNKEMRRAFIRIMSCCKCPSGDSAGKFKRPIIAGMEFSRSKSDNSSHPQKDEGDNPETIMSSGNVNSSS
Active calls of the source: *; nt = not tested or not shown.

SMILES	S1P4 ag	EP2 mod	Pf gametocyte	S1P3 antagonist	EP2 antag	S1P4 antagonist	S1P4 agonist cf	S1P1 ag
COc1ccc(Cl)cc1NC(=O)CSc1nnc(-c2ccco2)n1C	nt	2	nt	nt	15	nt	nt	nt
CN(Cc1cccs1)c1ncnc2sccc12	1	-22	nt	-12	12	-2	nt	nt
CCCC(c1nnnn1C(C)(C)C)N(Cc1ccccc1)Cc1cc2ccc(C)cc2[nH]c1=O (stereo not drawn)	nt	37	nt	nt	17	nt	nt	nt
Cc1ccc(NC(=S)NNC(=O)C2CC2c2ccc(C)cc2)cc1 (stereo not drawn)	-4	-28	6	nt	6	3	nt	nt
COc1ccc2c(c1)OC1(CCN(CC(O)c3c[nH]c4cc(C)ccc34)CC1)CC2O (stereo not drawn)	nt	-86	nt	nt	8	nt	nt	nt
O=C(Nc1ccc2ccccc2c1)N1CCN(c2ncccc2C(F)(F)F)CC1	16*	-25	14	6	10	-14	-1	2
O=C(Cc1ccc(-c2ccccc2)cc1)N1CCC(n2cnc3cccnc32)CC1	nt	-100	nt	nt	11	nt	nt	nt
O=C(Nc1ccc(Cl)c(Cl)c1)c1ccc(Cl)c(Cl)c1	0	-9	nt	8	7	-9	nt	nt
O=C(NCC(c1ccco1)N1CCN(c2ccccc2F)CC1)OCc1ccccc1 (stereo not drawn)	33*	-7	8	12	7	4	-2	-6
Cc1ccc(C(=O)O)cc1NC(=S)NC(=O)c1ccc([N+](=O)[O-])cc1Cl	1	9	-6	4	1	-8	nt	nt
CCCNS(=O)(=O)c1cc(Cl)ccc1OC	17*	5	-3	-11	5	1	-1	-2
Cc1ccc(OCCOc2ccc(Cl)cc2Cl)c([N+](=O)[O-])n1	102*	-19	3	-2	8	-34	80*	2
Cc1ccccc1/C=N\NC(=O)c1ccc(Cn2cccn2)o1	47*	-10	nt	13	12	-16	-2	-3
COc1ccc(C2CC(c3ccc(Br)cc3)=NN2C(=O)c2cccnc2)cc1 (stereo not drawn)	12*	21	28	7	6	-17	0	2
Cc1ccc(CNC(=O)C2CN(S(C)(=O)=O)c3cc(Cl)ccc3O2)cc1 (stereo not drawn)	63*	-37	7	-13	4	-23	-2	3
N#Cc1c(N)n(-c2cccc(O)c2)c2nc3ccccc3nc12	2	-31	-7	-9	10	0	nt	nt
CC1=C(C(=O)Nc2ccccc2C)C(c2cccs2)C2=C(CC(C)(C)CC2=O)N1 (stereo not drawn)	nt	6	nt	nt	8	nt	nt	nt
Cc1cccc(N=c2oc3cc(O)ccc3cc2C(N)=O)c1	48*	-2	-17	4	14	-52	5	13
CC(CCc1ccccc1)NC(=O)c1cccnc1 (stereo not drawn)	0	8	nt	1	0	-13	nt	nt
Oc1ccc(-n2cnnn2)cc1	30*	22	33	nt	8	5	-2	-9
COc1ccc(S(=O)(=O)N2CCC(C(=O)NCc3ccccc3)CC2)cc1C	nt	-38	nt	nt	3	nt	nt	nt
CCn1c(=O)c2c(nc(SCC(=O)c3ccc(F)cc3)n2C)n(C)c1=O	nt	-32	nt	nt	4	nt	nt	nt
O=C(Cc1ccccc1[N+](=O)[O-])N1CCN(c2ccc(F)cc2)CC1	74*	11	nt	18	4	-7	-2	-8
O=c1[nH]nc(-c2ccccc2)c2ccccc12	2	14	-34	10	8	14	nt	nt
CCCCC(=O)NC(Nc1ccc(C)cn1)(C(=O)OCC)C(F)(F)F (stereo not drawn)	18*	28	nt	nt	11	-6	-1	-4
Cc1ccc(NC(=O)c2nc[nH]c2C(=O)N[C@@H](C)c2ccccc2)cc1	2	59	3	-25	6	-6	nt	nt
COc1cc(C(c2nnnn2Cc2ccccc2)N2CCc3ccccc3C2)ccc1O (stereo not drawn)	nt	-1	nt	nt	12	nt	nt	nt
COc1ccc(C(=O)N/C(=C\c2ccco2)C(=O)OCc2ccco2)cc1	0	0	5	-5	8	4	nt	nt
COc1ccc(C2=NN(C(=O)CN3CCCC3)C(c3ccc(OC)cc3)C2)cc1 (stereo not drawn)	40*	-38	-4	0	8	12	-2	-8
